Screening data: PubChem, Broad Institute
Pf Dd2 growth: blocks growth of Plasmodium falciparum Dd2 parasites. P. falciparum Dd2 growth, SYBR Green, 72 h; active compounds read low. activity change, % at 10 µM. 2.3% of 94,000 active; in the data active means activity change below about -80%
T cruzi growth: blocks T. cruzi growth in NIH3T3 culture | T. cruzi beta-gal in NIH3T3, GalScreen luminescence, 90 h | inhibition, % at 8.34 µM | 5.9% of 77,000 active;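 active means mean inhibition above about 93%, with at least 55% of replicates each passing it, limit read from the data, passing the limit was not always enough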
C diff growth: C. difficile growth inhibition. Clostridium difficile clinical isolate growth, OD600, 24 h; active compounds read low. growth activity, negative = inhibition, % at 16 µg/mL (by protocol). 0.25% of 86,000 active;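 active means mean growth activity at or below -80% and every replicate also at or below -80%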
Each line names hits and unclear results; the compound was inactive in the other large screens; ! = repeats disagree. This is a sample that favours compounds with a hit; in the whole collection about 6.7% have one here.

CC(=O)N1[C@@H]2c3ccc(-c4ccccc4)c(=O)n3C[C@H]1[C@H](CO)[C@H]2C(=O)Nc1ccccc1	none (no result: Pf Dd2 growth)
C[C@H](CO)N1C[C@H](C)[C@H](CN(C)S(=O)(=O)c2ccc([N+](=O)[O-])cc2)OCc2ccccc2-c2c(n(C)c3ccccc23)C1=O	Pf Dd2 growth -92.3 (no result: T cruzi growth)
COc1cccc(-c2cccc(-c3nc(C(=O)NCc4ccc(Oc5ccccc5)cc4)cc4c3[C@@H](CCO)N(S(=O)C(C)(C)C)C4)c2)c1 (stereo partly drawn)	Pf Dd2 growth -84 (no result: T cruzi growth)
Cc1ccc(S(=O)(=O)N(C)C[C@H]2OCCCC[C@H](C)Oc3ccc(N(C)C)cc3C(=O)N([C@H](C)CO)C[C@H]2C)cc1	none
CC=Cc1ccc2n(c1=O)C[C@H]1[C@H](CO)[C@@H](C(=O)NCC3CC3)N(Cc3cccnc3)[C@@H]21 (mixture of isomers)	none
C[C@H](CO)N1C[C@H](C)[C@@H](CN(C)C(=O)Nc2ccc(F)cc2)Oc2c(NC(=O)NC3CCCCC3)cccc2C1=O	none
C[C@@H]1CN([C@@H](C)CO)C(=O)c2cc(NC(=O)c3ccccc3)ccc2O[C@@H](C)CCCCO[C@H]1CN(C)S(=O)(=O)c1cccs1	none
COCC#Cc1ccc2c(c1)O[C@@H](CN(C)C(=O)c1ccccc1)[C@H](C)CN([C@@H](C)CO)S2(=O)=O	none
Cc1cccc(S(=O)(=O)N(C)C[C@H]2OCc3ccccc3-c3c(n(C)c4ccccc34)C(=O)N([C@H](C)CO)C[C@H]2C)c1	Pf Dd2 growth -84 (no result: C diff growth)
O=C(C[C@@H]1CC[C@H]2[C@@H](COC[C@H](O)CN2S(=O)(=O)c2ccc(Cl)cc2)O1)NCc1ccc(Cl)c(Cl)c1	none (no result: C diff growth)
O=C(Nc1cccc(F)c1)N1CCCCN2[C@H](C1)[C@@H](c1ccc(C#Cc3cccnc3)cc1)[C@@H]2CO	none
CCCNC(=O)[C@H]1[C@H](CO)[C@H]2Cn3c(ccc(-c4ccccc4F)c3=O)[C@H]2N1CC1CC1	none (no result: Pf Dd2 growth)
C[C@H]1CCCCO[C@H](CN(C)S(=O)(=O)c2ccc(Cl)cc2)[C@@H](C)CN([C@@H](C)CO)C(=O)c2cc(NC(=O)c3ccccc3)ccc2O1	Pf Dd2 growth -81
C[C@@H]1CN([C@H](C)CO)S(=O)(=O)c2ccc(-c3cncnc3)cc2O[C@@H]1CN(C)Cc1ccncc1	none
C[C@@H]1CN([C@H](C)CO)C(=O)c2cccc(NS(=O)(=O)c3ccccc3)c2O[C@H]1CN(C)C(=O)Nc1ccccc1	none
C[C@@H]1CN([C@H](C)CO)C(=O)c2cc(C#CC3CCCC3)cnc2O[C@@H]1CN(C)S(=O)(=O)c1cccc(F)c1	none
C[C@@H]1CCCCO[C@H](CN(C)C(=O)Nc2ccc(C(F)(F)F)cc2)[C@H](C)CN([C@@H](C)CO)C(=O)c2cc(NS(=O)(=O)c3cccs3)ccc2O1	Pf Dd2 growth inconclusive
C[C@@H]1CN([C@@H](C)CO)C(=O)c2cc(NC(=O)Nc3cccc4ccccc34)ccc2O[C@@H]1CN(C)S(=O)(=O)c1cn(C)cn1	none (no result: C diff growth)
C[C@@H]1CN([C@@H](C)CO)C(=O)c2cccc(NC(=O)Nc3ccccc3)c2O[C@@H]1CN(C)C	none
COc1ccc(S(=O)(=O)N(C)C[C@H]2OCCCC[C@H](C)Oc3ccc(NC(=O)Nc4ccc(F)cc4)cc3C(=O)N([C@H](C)CO)C[C@H]2C)cc1	Pf Dd2 growth -81
C[C@@H]1CCCCO[C@H](CN(C)C(=O)c2ccccc2)[C@H](C)CN([C@@H](C)CO)C(=O)c2cc(NC(=O)Nc3ccc(F)cc3)ccc2O1	none
O=C(NC[C@@H]1[C@H](c2ccccc2)[C@H](CO)N1C(=O)C1CC1)NC1CCCC1	none
C[C@@H]1CN([C@@H](C)CO)C(=O)c2cc(NS(=O)(=O)c3ccc(Cl)cc3)ccc2O[C@H]1CN(C)S(=O)(=O)c1ccc(Cl)cc1	none
C[C@@H]1CN([C@@H](C)CO)C(=O)c2ccccc2-c2ccccc2CO[C@@H]1CN(C)S(=O)(=O)c1ccc(F)cc1	none (no result: C diff growth)
C[C@@H]1CN([C@H](C)CO)S(=O)(=O)c2ccc(-c3ccncc3)cc2O[C@H]1CN(C)C	none
CCCNC(=O)N1[C@H](C#N)[C@@H](c2ccc(-c3ccccc3F)cc2)[C@H]1CO	none
C/C=C/c1cnc2c(c1)C(=O)N([C@H](C)CO)C[C@@H](C)[C@H](CN(C)C(=O)Nc1ccc(F)cc1)O2	none (no result: T cruzi growth)
CCCC#Cc1ccc([C@H]2[C@H]3CN(CC4CC4)CCCCN3[C@H]2CO)cc1	none
C[C@@H]1CCCCO[C@@H](CN(C)C(=O)c2ccccc2)[C@H](C)CN([C@H](C)CO)C(=O)c2cc(NC(=O)Nc3cccc4ccccc34)ccc2O1	T cruzi growth 102
Cc1ccc(S(=O)(=O)N[C@@H]2CC[C@@H](CCNC(=O)Nc3ccc(Cl)cc3)O[C@H]2CO)cc1	none
C[C@H](CO)N1C[C@H](C)[C@@H](CN(C)S(=O)(=O)c2ccc(F)cc2)Oc2cc(Br)ccc2S1(=O)=O	none
Cc1ccc(S(=O)(=O)N(C)C[C@H]2OCCCC[C@H](C)Oc3ccc(NC(=O)Nc4ccccc4)cc3C(=O)N([C@@H](C)CO)C[C@H]2C)cc1	Pf Dd2 growth -91
C[C@H]1CN([C@@H](C)CO)S(=O)(=O)c2ccc(Br)cc2O[C@H]1CN(C)C(=O)C1CCCCC1	none
COc1ccc2c3c(n(C)c2c1)[C@@H](CO)N(C(=O)NC(C)C)CC31CCN(C(=O)NC(C)C)CC1	none (no result: T cruzi growth)
COc1ccc(NC(=O)N(C)C[C@H]2OCCCC[C@H](C)Oc3ccc(NC(=O)Cc4ccccc4)cc3C(=O)N([C@H](C)CO)C[C@H]2C)cc1	Pf Dd2 growth -87
COc1ccc(NC(=O)Nc2ccc3c(c2)C(=O)N([C@H](C)CO)C[C@@H](C)[C@@H](CN(C)S(=O)(=O)c2ccc(F)cc2)OCCCC[C@@H](C)O3)cc1	Pf Dd2 growth -81
COc1ccc(S(=O)(=O)Nc2ccc3c(c2)C(=O)N([C@H](C)CO)C[C@@H](C)[C@@H](CN(C)S(=O)(=O)c2ccc(C)cc2)OCCCC[C@H](C)O3)cc1	Pf Dd2 growth -81 (no result: T cruzi growth, C diff growth)
C[C@@H]1CN([C@@H](C)CO)C(=O)c2c(c3ccccc3n2C)-c2ccccc2CO[C@@H]1CN(C)C(=O)Nc1cccc(Cl)c1Cl	Pf Dd2 growth -92.4 (no result: T cruzi growth)
COc1ccc(S(=O)(=O)Nc2ccc3c(c2)C(=O)N([C@@H](C)CO)C[C@H](C)[C@H](CN(C)C(=O)Nc2cccc4ccccc24)OCCCC[C@H](C)O3)cc1	Pf Dd2 growth -86 (no result: C diff growth)
C[C@H]1CN([C@@H](C)CO)C(=O)c2c(c3ccccc3n2C)-c2ccccc2CO[C@@H]1CN(C)C(=O)Nc1cccc(Cl)c1Cl	Pf Dd2 growth -84 (no result: T cruzi growth)
CC(C)CC#Cc1ccc2c(c1)O[C@@H](CN(C)S(=O)(=O)c1ccc(F)cc1)[C@@H](C)CN([C@H](C)CO)S2(=O)=O	none (no result: T cruzi growth)
CCCN(C)C[C@H]1OCCCC[C@H](C)Oc2ccc(NS(=O)(=O)c3ccc(Cl)cc3)cc2C(=O)N([C@H](C)CO)C[C@H]1C	none
COc1ccc(NC(=O)N2CCC3(CC2)CN(CC2CC2)[C@H](CO)c2c3c3ccc(OC)cc3n2C)cc1	Pf Dd2 growth -84.9 (no result: T cruzi growth)
CC(C)C#Cc1ccc([C@H]2[C@H]3CN(C(=O)Nc4ccccc4)CCCCN3[C@H]2CO)cc1	none
CS(=O)(=O)Nc1ccc2c(c1)[C@@H]1C[C@@H](CC(=O)NCc3ccccc3F)O[C@H](CO)[C@@H]1O2	none
CCCN(C)C[C@H]1OCCCC[C@H](C)Oc2ccc(NS(=O)(=O)c3ccc(C)cc3)cc2C(=O)N([C@H](C)CO)C[C@H]1C	Pf Dd2 growth -85.9
C[C@H]1CN([C@@H](C)CO)S(=O)(=O)c2ccc(C#CCN(C)C)cc2O[C@@H]1CN(C)Cc1ccncc1	T cruzi growth 97
COc1ccc2c3c(n(C)c2c1)[C@H](CO)NCC31CCN(Cc2ccccc2Cl)CC1	Pf Dd2 growth -85 (no result: T cruzi growth)
O=S(=O)(c1cccs1)N1CCCCN2[C@H](CO)[C@H](c3ccc(/C=C/c4ccccc4)cc3)[C@H]2C1	none
COc1ccc(NC(=O)N2CCC3(CC2)CN(C(C)=O)[C@H](CO)c2[nH]c4cc(OC)ccc4c23)cc1	none (no result: T cruzi growth)
C[C@@H]1CN([C@@H](C)CO)C(=O)c2cc(NS(=O)(=O)c3ccccc3)ccc2O[C@H]1CN(C)Cc1ccc(C(=O)Nc2ccccc2N)cc1	Pf Dd2 growth -83 (no result: T cruzi growth)
Cc1noc(C)c1NC(=O)Nc1ccc2c(c1)C(=O)N([C@H](C)CO)C[C@@H](C)[C@@H](CN(C)S(=O)(=O)c1ccc(F)cc1)OCCCC[C@H](C)O2	none
